About 8,600 (12%) of roughly 69,000 compounds showed an effect of 50% or more. The entries come from a sample that favours strong results as a whole.
What follows are compounds tested on Plasmodium berghei (assay: Screen against P. berghei liver stage (PbLuc), transformed with Luciferase, at 10uM). Conditions: tested at 10 uM.
Format: functional, HepG2
`Cc1nc(C)c(C(=O)N2CCC(O)(Cn3ccc4ccncc43)CC2)s1` showed an INHIBITION of -57.4%.
Work on `CNc1nc(CNC(=O)Nc2cccc(-c3ncc(C)o3)c2)cs1` yielded an INHIBITION of 20.1%.
`O=C(CN1C=Nc2ccccc2S1(=O)=O)NCC1CC1` showed an INHIBITION of 29.2%.
`Cc1cnc(C(=O)N2CCCC(Cn3cc(C4CC4)nn3)C2)cn1` (centres undefined) gave an INHIBITION of -66.7%.
With `CN(C)CC1[C@H]2CN(C(=O)c3cc(=O)[nH]c4ccc(F)cc34)C[C@@H]12` (some centres undefined) the INHIBITION was 43%.
In the case of `CN(Cc1cscn1)Cc1cc2c(cc1Br)OCO2`, the INHIBITION is reported as 31.9%.
`COC[C@@]12CCO[C@@H]1CCN(C(=O)C1CCOCC1)C2` showed an INHIBITION of 13.1%.
For `Cc1ncc2c(n1)CN(C=C1NN=C(c3occc3C)O1)CC2`, the INHIBITION was 47.6%.
Compound `CC(C)C1CN(c2cccc(C#N)n2)CCCN1Cc1ccc(F)cc1` (centres undefined) has an INHIBITION of 68.5%.
`O=C(c1ccncc1)N1C[C@H]2CC[C@@H](C1)N(C(=O)C1CCCC1)C2` showed an INHIBITION of -3.48%.
`Cc1cc(NC(=O)CO)nn1-c1ccc(Cl)cc1Cl` gave an INHIBITION of 19.8%.
Compound `COc1cc(CNc2cc(-c3nncn3C)ccn2)cc(OC)c1OC` has an INHIBITION of 53.4%.
With `NC(=O)C(NC(=O)COC1CCCCC1)c1ccccc1` (centres undefined) the INHIBITION was 22.5%.
With `CCN(CC)S(=O)(=O)N1CCC(c2c(C(N)=O)sc3ccccc23)C1` (centres undefined) the INHIBITION was 27.6%.
`CN(C)C(CNc1c(NCc2ccco2)c(=O)c1=O)c1ccccc1` (centres undefined) gave an INHIBITION of 4.48%.
`CCOC1COC2(CCN(Cc3cccc(C#N)c3)CC2)C1` (centres undefined) was tested, and the INHIBITION was 29.7%.
Compound `Cn1cccc1C(=O)NCc1cn2c(n1)CN(Cc1ccccn1)CC2` has an INHIBITION of -37.6%.
For `Cc1cnc(-c2nc(C3CCN(Cc4ccccc4O)CC3)no2)cn1`, the INHIBITION was 23.7%.
Compound `CCCNc1ccc(C(=O)NCCc2cccc(Cl)c2)cn1` has an INHIBITION of 68.8%.
Work on `Cc1cc(F)ccc1NS(=O)(=O)c1cc2c(c(C(=O)O)c1)OCCO2` yielded an INHIBITION of 25.1%.
For `CCNc1cc2c(nn1)CCN(C(=O)Cc1c(C)nn(C)c1C)C2`, the INHIBITION was 15.5%.
Work on `CCCc1nc2c(c(C)c(C)n2CCN(C)C)c(N)c1CC` yielded an INHIBITION of 43.8%.
With `COc1ccc(NC(=O)NCC(O)c2ccccc2F)c(OC)c1` (centres undefined) the INHIBITION was 3.15%.
`CNC(=O)COC1COC2(CCN(c3ncccn3)CC2)C1` (centres undefined) was tested, and the INHIBITION was 27.5%.
Work on `Cc1cnn(-c2cccc(N3CCCC3)n2)c1` yielded an INHIBITION of 30.3%.
`Cc1nn(C)c(N(C)C)c1CNC1CCc2cc(F)ccc21` (centres undefined) was tested, and the INHIBITION was 27.4%.
With `O=C(NCC1CC1)[C@@H]1C[C@@H]2CCN(Cc3ccccc3)C[C@H]2O1` the INHIBITION was 0.618%.
`O=C(NCCc1ccccn1)C1(n2cnnn2)CCCCC1` gave an INHIBITION of 46.4%.
`c1cnc2c(C3CCN(Cc4ccsc4)CC3)n[nH]c2n1` gave an INHIBITION of 64.8%.
`Cn1ncc2c1CCCC2NCc1cccc(F)c1` (centres undefined) was tested, and the INHIBITION was 4.71%.
With `c1cc(-c2n[nH]cc2-c2ccnc(N3CCCCCC3)n2)ccn1` the INHIBITION was 50.1%.
In the case of `CC(=O)N1CCC(c2cccc(NC3CCOCC3)n2)CC1`, the INHIBITION is reported as 11.8%.
For `CN(Cc1ccc(N(C)C)cc1)C(=O)CS(=O)(=O)c1ccc(Cl)cc1`, the INHIBITION was 64.3%.
With `CC(C)CN1C[C@H]2N(c3ncccn3)CCC[C@@]2(C(=O)NCC2CC2)C1` the INHIBITION was 56.6%.
`COC(=O)c1ccc(Cn2nc(C)cc2C)cc1` showed an INHIBITION of -60.4%.
With `CC(=O)N1Cc2ccccc2CC2(CCCCN2C)C1` (centres undefined) the INHIBITION was 42.4%.
Compound `CSC(C)CCN1CCC(n2cc(C3CCCCC3)nn2)CC1` (centres undefined) has an INHIBITION of 67.7%.
For `CCc1nc(C2CCCN2C(=O)c2ccc3c(c2)nnn3C)no1` (centres undefined), the INHIBITION was 62.6%.
Compound `CSc1cccc(CN2CCn3nc(CNC(C)=O)cc3C2)c1` has an INHIBITION of 8.38%.
With `CC(C)(C)c1nc(CNc2cc3c(cc2Cl)NC(=O)CO3)no1` the INHIBITION was 5.91%.
`Cc1noc(C)c1S(=O)(=O)NC(=O)COc1cccc(C(C)C)c1` was tested, and the INHIBITION was 13.3%.
`COc1ccc(C(=O)Nc2c(C)nc3cccc(C)n3c2=O)cc1` was tested, and the INHIBITION was 31.7%.
In the case of `CC(C)c1noc(-c2ccc(NCC3CCCOC3)nc2)n1` (centres undefined), the INHIBITION is reported as -118%.
`COc1ncccc1C(=O)Nc1cccc(C[S+](C)[O-])c1C` (centres undefined) was tested, and the INHIBITION was -32.2%.
`Cc1c(C2CCCN(C(=O)c3cccnc3)C2)n2c(nc1=O)CCC2` (centres undefined) showed an INHIBITION of -73.1%.
`Cc1noc(C(C)N2CCc3[nH]c4ccc(Cl)cc4c3C2)n1` (centres undefined) showed an INHIBITION of 28.7%.
`CC(=O)N1CC(C)CN(Cc2ccon2)c2ccccc21` (centres undefined) showed an INHIBITION of 18%.
`CC(NC(=O)N1CCNC(=O)CC1)c1ccc(C(F)(F)F)cc1` (centres undefined) gave an INHIBITION of 48.2%.
With `Cc1nc(O)ccc1C(=O)N1CCCC1c1nc(-c2ccccc2)n[nH]1` (centres undefined) the INHIBITION was 69.8%.
For `COc1cccc(NC(=O)NCC2CCCN(C3CCOCC3)C2)c1` (centres undefined), the INHIBITION was 58.8%.
Compound `CCN(CC(C)O)C(=O)Nc1cnn(CCOC)c1` (centres undefined) has an INHIBITION of 29.8%.
In the case of `NCC(CO)Cc1ccc(OC(F)(F)F)cc1` (centres undefined), the INHIBITION is reported as 19%.
`Cc1nc(-c2cccc(Cl)c2)n(CC(=O)NCC2CCCO2)c(=O)c1C` (centres undefined) was tested, and the INHIBITION was 13.8%.
`C[C@H]1C[C@H]2CN(S(=O)(=O)c3ccc(F)cc3)CC[C@@H]2O1` was tested, and the INHIBITION was -1.12%.
`CC(Cn1cccn1)NCc1csc(-c2ncccn2)n1` (centres undefined) was tested, and the INHIBITION was -29.1%.
Work on `COc1cccc(-c2n[nH]cc2CNC2CCN(C(C)C)CC2)c1` yielded an INHIBITION of -59.5%.
`O=C(c1cnc2c(c1)CCC2)N1CCCC(CO)(CC2CC2)C1` (centres undefined) was tested, and the INHIBITION was 68.4%.
With `O=C1CNc2ncnc(N3CCN(Cc4cccc(F)c4)CC3)c2N1` the INHIBITION was 55.7%.
In the case of `Cc1cc(Nc2ccc(F)cn2)cc(C2CCCN2)n1` (centres undefined), the INHIBITION is reported as 34.9%.
For `COc1cccc(-c2noc(C3CCN(Cc4ccc(C)cc4)C3)n2)c1` (centres undefined), the INHIBITION was 66.4%.
For `O=C(Cc1ccccc1O)NC1CCCN(c2ccccc2F)C1=O` (centres undefined), the INHIBITION was 26.4%.
With `CCO[C@@H]1CC[C@H]2[C@H]1OCCN2CC1CCOCC1` the INHIBITION was 27.6%.
For `Cc1nc(-c2nnc[nH]2)sc1C(=O)N1CCCC1c1cccs1` (centres undefined), the INHIBITION was -81.2%.
Compound `CCNC(=O)c1ccnc(NCC2COc3cc(OC)ccc3C2)c1` (centres undefined) has an INHIBITION of 51.6%.
`COCCn1ccc2ccc(C(=O)O)cc21` gave an INHIBITION of -19.6%.
With `COCC1Cn2nnc(-c3cnn(C)c3)c2CN1Cc1cccs1` (centres undefined) the INHIBITION was 2.58%.
With `CC(C)c1ccc(OCCNC(=O)N2CCS(=O)(=O)CC2)cc1` the INHIBITION was -12.21%.
`O=C(CNC(=O)c1ccc2c(c1)CCC2)NCCNc1ncccn1` showed an INHIBITION of -24.3%.
Compound `Cc1ccc(CCC(=O)N2CCOCC2c2ncon2)c(C)c1` (centres undefined) has an INHIBITION of -56.7%.
